The record followed here is PubChem BioAssay (NCATS).

Records with an inconclusive call do not appear. Activity calls are given as the source filed them. The call rests on the fitted dose curve; in most records, active means well fitted inhibition curve with a large enough effect; inconclusive means small, poorly fitted or top-dose-only effect, or effect the other way; inactive means flat fitted curve, though single readings scatter.

This test has as its target ATP-dependent 6-phosphofructokinase (Trypanosoma brucei brucei) (UniProt O15648). Briefly: qHTS Assay to Find Inhibitors of T. brucei phosphofructokinase: hit validation (AID 492961).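 Further: luminescence reports ADP formed as PFK phosphorylates fructose-6-phosphate with ATP; series mostly up to about 51 µM.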 The method in brief:
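Reaction: 0.1 M triethanolamine pH 8.0, 5 mM MgCl2, F6P 0.5 mM, ATP 0.1 mM, PFK 1.25 nM, 45 min RT. Read-out: ADP-Glo luminescence. Analysis: concentration-response fits, classed by r2 and efficacy.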

Sequence of ATP-dependent 6-phosphofructokinase (Trypanosoma brucei brucei) (O15648 whole entry, looked up): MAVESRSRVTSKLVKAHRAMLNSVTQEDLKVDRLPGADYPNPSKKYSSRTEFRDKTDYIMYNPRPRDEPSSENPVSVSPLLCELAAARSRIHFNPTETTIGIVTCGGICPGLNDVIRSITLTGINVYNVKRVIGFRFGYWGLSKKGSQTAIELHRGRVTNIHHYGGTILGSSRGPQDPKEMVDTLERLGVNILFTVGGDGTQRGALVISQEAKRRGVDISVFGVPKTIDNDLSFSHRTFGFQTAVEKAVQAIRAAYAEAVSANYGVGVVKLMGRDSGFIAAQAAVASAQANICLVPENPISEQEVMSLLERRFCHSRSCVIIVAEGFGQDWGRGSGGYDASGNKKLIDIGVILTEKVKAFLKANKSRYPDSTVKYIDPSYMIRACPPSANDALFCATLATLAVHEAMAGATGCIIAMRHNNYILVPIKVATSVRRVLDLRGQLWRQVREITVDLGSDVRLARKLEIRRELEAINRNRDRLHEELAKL

As for `CC(=O)OCC(=O)[C@@]1(OC(C)=O)[C@@H](C)C[C@H]2[C@@H]3C[C@H](F)C4=CC(=O)C=C[C@]4(C)[C@@]3(F)[C@@H](O)C[C@@]21C`, the compound was classed as inactive. Next, `CN(C)C(=S)SC(=S)N(C)C`: “inactive”; `CO/N=C1\CN(c2nc3c(cc2F)c(=O)c(C(=O)O)cn3C2CC2)CC1CN` (stereo not drawn): “inactive”; `OCc1ccccc1O`: “inactive”. Next, `Cc1c(C)n(CCN(C)C)c2ccc(C(=O)OCCN(C)C)cc12`: “inactive”; `CCN1CCCC1=O`: “inactive”; `NC(CO)(CO)CO`: “inactive”.

On to `C#C[C@]1(OC(C)=O)CC[C@H]2[C@@H]3CCC4=C[C@@H](OC(C)=O)CC[C@@H]4[C@H]3CC[C@@]21C`, for which the compound was called inactive. Next, `CC(=O)Oc1ccc(C(=C2CCCCC2)c2ccc(OC(C)=O)cc2)cc1`: “inactive”. Next, `CCCCCCCCCCOCC(O)CN` (stereo not drawn): “inactive”. With `CCCCCCCCCCCCCCCC[N+](C)(C)CCN(Cc1ccc(OC)cc1)c1ncccn1`, the outcome was inactive.

Regarding `Clc1ccc2c(c1)CCc1cccnc1C2=C1CCNCC1`, the outcome was inactive.

Consider `O=C(CCCN1CCC(O)(c2ccc(Br)cc2)CC1)c1ccc(F)cc1`, for which the result was inactive.

Turning to `COc1cccc(CCc2ccccc2OCC(CN(C)C)OC(=O)CCC(=O)O)c1` (stereo not drawn), the result was inactive. Next, `CC(C)(CO)[C@@H](O)C(=O)NCCCO`: “inactive”; `CCOc1ccc(Cc2nccc3cc(OCC)c(OCC)cc23)cc1OCC`: “inactive”. Next, `CCOC(=O)/C=C(C)/C=C/C=C(C)/C=C/c1c(C)cc(OC)c(C)c1C`: “inactive”; `CC(Cc1cccc(C(F)(F)F)c1)NCCOC(=O)c1ccccc1` (stereo not drawn): “inactive”. Next, `CCN(CC)CCOC(=O)C(c1ccccc1)C1CCCCC1` (stereo not drawn): “inactive”; `COc1ccc(/C=C/C(=O)c2ccc(OC)cc2OC)cc1`: “inactive”; `Nc1ccc(C(=O)Nc2ccccc2N)cc1`: “inactive”. Consider `C[C@H]1C[C@H]2[C@@H]3CCC4=CC(=O)C=C[C@]4(C)[C@@]3(Cl)[C@@H](O)C[C@]2(C)[C@@]1(O)C(=O)CO`, for which the compound was classed as inactive. Next, `COc1cc2c(cc1OC)C(=O)C(CC1CCN(Cc3ccccc3)CC1)C2` (stereo not drawn): “inactive”; `C[C@H]1[C@H](NC(=O)/C(=N/OC(C)(C)C(=O)O)c2csc(N)n2)C(=O)N1S(=O)(=O)O` (stereo in doubt): “inactive”; `O=C(COc1ccc(Cl)cc1)N1CCN(Cc2ccc3c(c2)OCO3)CC1`: “inactive”.

For the compound `CCCCCCCCCCCCCCNCCO`, the result was inactive. Take `CCN(CC)C(=O)N1CCN(C)CC1`: the outcome was inactive. Next, `CCCCCCCCCCCCCCCCOP(=O)([O-])OCC[N+](C)(C)C`: “inactive”. As for `Cc1c(C)n(Cc2ccccc2)c2ccc(C(=O)OCCN(C)C)cc12`, the call was inactive. Next, `CCOC(=O)c1cccc(N)c1`: “inactive”; `Cc1ccnc(NS(=O)(=O)c2ccc(N)cc2)n1`: “inactive”.

Take `Cc1c(C(N)=O)cc([N+](=O)[O-])cc1[N+](=O)[O-]`: the outcome was inactive. In the case of `CCN(CC)CCNC(=O)COc1ccc(Cl)cc1`, the result was inactive. Next, `COC(=O)[C@@H]1CC2=CC(=O)CC[C@]2(C)[C@@]23O[C@@H]2C[C@@]2(C)[C@@H](CC[C@@]24CCC(=O)O4)[C@H]13`: “inactive”; `CC(=O)OCC(=O)NCCCOc1cccc(CN2CCCCC2)c1`: “inactive”. Consider `O=C(OCCOCCO)c1ccccc1Nc1cccc(C(F)(F)F)c1`, for which the result was inactive.

As to `CCCOC(C(=O)OC1CCN(C)CC1)(c1ccccc1)c1ccccc1`, the outcome was inactive. Next, `CC1=C(C(=O)OC(C)C)C(c2cccc([N+](=O)[O-])c2)C(C(=O)OC2CN(C(c3ccccc3)c3ccccc3)C2)=C(N)N1` (stereo not drawn): “inactive”.
